Compound activity (PubChem)
ClpP mod: qHTS Assay for Activators of ClpP. ATP-dependent Clp protease proteolytic subunit (Bacillus subtilis (strain 168)), P80244. Potency, µM (highest dose often 57.5 µM), inactives show at the top dose activity change, negative = active. AID 651965, 2013. purified B. subtilis ClpP, FRET peptide cleavage, 20 min. 340,000 tested, 1.9% active; active = well fitted falling curve with a large enough effect; inconclusive = small, poorly fitted or top-dose-only effect; inactive = no such curve, though single readings can be large or run the other way; note: the source files actives as falling curves though it sought activators and does not explain the sign; nearly all actives have a fitted effect of over 65% in size
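Buffer: 100 mM Tris/HCl pH8, 100 mM KCl, 0.05% low protease BSA, 2.5% glycerol, 0.01% Tween-20. ClpP 10 microg/mL final; 20 min RT; delta FRET normalized to ADEP and DMSO controls.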
TDP1 inh: qHTS Assay for Inhibitors of Tyrosyl-DNA Phosphodiesterase (TDP1) | Tyrosyl-DNA phosphodiesterase 1 (Homo sapiens), Q9NUW8 | recombinant TDP1, AlphaScreen DNA substrate cleavage | Potency, µM (highest dose often 130 µM), for inactives: at the highest dose activity change, negative = inhibition, usual class: inhibitors | 350,000 tested, 0.28% active | AID 485290, 2010; note: % is set by controls: 0 for no effect and ±100 for the full control effect; nearly all actives have a fitted effect of over 40% in size
Target sequence (Q9NUW8 whole entry, looked up): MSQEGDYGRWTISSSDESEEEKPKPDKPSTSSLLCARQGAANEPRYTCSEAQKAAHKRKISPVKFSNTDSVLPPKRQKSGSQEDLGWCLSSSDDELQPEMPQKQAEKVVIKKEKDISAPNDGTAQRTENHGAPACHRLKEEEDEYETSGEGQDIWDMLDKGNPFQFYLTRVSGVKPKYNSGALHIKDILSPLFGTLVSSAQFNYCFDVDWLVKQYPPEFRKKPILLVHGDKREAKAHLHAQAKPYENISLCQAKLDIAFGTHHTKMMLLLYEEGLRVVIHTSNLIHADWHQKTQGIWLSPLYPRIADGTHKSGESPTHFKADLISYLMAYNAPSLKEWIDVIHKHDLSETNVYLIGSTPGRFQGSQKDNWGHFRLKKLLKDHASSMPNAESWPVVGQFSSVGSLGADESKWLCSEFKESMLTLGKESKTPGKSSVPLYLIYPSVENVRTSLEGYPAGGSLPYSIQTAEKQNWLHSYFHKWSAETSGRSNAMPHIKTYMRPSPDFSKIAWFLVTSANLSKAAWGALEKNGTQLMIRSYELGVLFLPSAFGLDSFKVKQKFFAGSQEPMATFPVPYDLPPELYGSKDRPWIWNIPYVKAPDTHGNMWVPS
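Recombinant human Tdp1 (E. coli-expressed, 1 nM final) preincubated with compounds 15 min at room temperature, then 5'-biotin/3'-phosphotyrosine-FITC DNA substrate (15 nM final) added for 5 min. AlphaScreen beads (10 ug/ml final) added 10 min; cleavage lowers signal.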
TDP1 cell noCPT: qHTS for Inhibitors of human tyrosyl-DNA phosphodiesterase 1 (TDP1): qHTS in cells in absence of CPT | DT40 Tdp1-/- hTDP1 cells, no CPT, ATP luminescence, 48 h | Potency, µM (titrated, usually from 46.2 µM), for the others: at the top dose activity change, negative = growth inhibition, hits mostly inhibitors | 420,000 tested, 15% active; note: % is set by controls: 0 for no effect and ±100 for the full control effect; nearly all actives have a fitted effect of over 55% in size
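Compound effects on proliferation are scored in DT40 Tdp1-/-;hTDP1 cells in the absence of CPT. ATP levels (CellTiter-Glo luminescence) are recorded after a ≥48 hr, 37 °C incubation.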
TDP1 cell CPT: qHTS for Inhibitors of human tyrosyl-DNA phosphodiesterase 1 (TDP1): qHTS in cells in presence of CPT; chicken DT40 Tdp1-/-;hTDP1 cells + 20 nM CPT, ATP luminescence, 48 h; Potency, µM (titrated, usually from 46.2 µM), inactives show at the top dose activity change, negative = growth inhibition, most hits filed as inhibitors; 420,000 tested, 12% active; note: % is set by controls: 0 for no effect and ±100 for the full control effect; nearly all actives have a fitted effect of over 55% in size
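Chicken DT40 Tdp1-/- cells stably complemented with human TDP1 were seeded at 400 cells/well in medium containing 20 nM camptothecin, exposed to pin-transferred compounds, and grown at 37 °C for at least 48 hr. Viability was read as ATP luminescence.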
* marks the source's active call; other numbers are inactive results; u = inconclusive; x = no result shown; [ ] = another dose, or the depositor's remark. Most compounds without a hit are left out; they make up all but 17% or so of the library. Unless noted, calls come from the whole dose curve; as a rule, active = well fitted curve in the direction sought with a large enough effect; inconclusive = small, poorly fitted or top-dose-only effect, or another doubt; inactive = no such curve, though single readings can be large; an effect the other way counts as inactive or inconclusive. Potency is the fitted concentration of half-maximal effect.

SMILES	ClpP mod	TDP1 inh	TDP1 cell noCPT	TDP1 cell CPT
O=C(Cn1c(=O)oc2ccccc21)N(Cc1ccccc1)C1CCS(=O)(=O)C1 (configuration not stated)	0.8%	6.1%	u	23.1µM*
O=C(NC1CCCC1)c1ccc2c(=O)n(Cc3ccccc3)c(SCc3ccc([N+](=O)[O-])cc3)nc2c1	0.5%	8.8%	-15.2%	u
COc1ccc(Nc2cc(Nc3cccc(OC)c3)ncn2)cc1	-3.2%	x	u	-25.5%
O=C(Nc1nc2ccc(S(=O)(=O)N3CCCCC3)cc2s1)c1cccnc1	-10.3%	5.9%	u	-12.6%
C/C(=N\Nc1ccc([N+](=O)[O-])cc1)c1ccc(N)cc1	0.7%	5.7%	-24.5%	-9.0%
O=C1CC(C(=O)Nc2ccccc2)C2(CCCCC2)O1 (configuration not stated)	0.9%	4.6%	u	3.2%
COc1ccc(CCNC(=O)c2cnn(-c3cccc(C)c3)c2C2CCNCC2)cc1OC	-1.2%	4.2%	-6.9%	-6.7%
COC(=O)C1=CN(c2ccc(F)cc2)C(N)=C(C#N)C1c1ccc(-c2ccccc2)cc1 (configuration not stated)	-18.0%	x	5.8µM*	7.31µM*
COc1cc(Br)cc(C(=O)N2CCc3ccccc32)c1OC	-0.8%	x	u	-6.4%
CCOC(=O)c1cccc(OS(=O)(=O)Cc2ccccc2)c1	1.4%	x	u	-2.2%
O=C1c2ccc(Cl)cc2S(=O)(=O)c2cccc(C(=O)N3CCN(c4ncc(Br)cn4)CC3)c21	3.1%	2.3%	20.6µM*	u
COc1ccc(-c2nc(CC(=O)O)cs2)cc1OC	x	-2.3%	x	x
O=C(Nc1cc(S(=O)(=O)N2CCOCC2)ccc1N1CCOCC1)c1ccc([N+](=O)[O-])s1	0.5%	3.9%	7.31µM*	11.6µM*
Cc1ccc2c(COC(=O)C3CSC4(C)CCC(=O)N34)cc(=O)oc2c1C (configuration not stated)	-7.3%	1.9%	4.8%	0.5%
COc1ccc(C2Nc3ccccc3C(=O)N2Cc2ccco2)cc1COc1ccc(F)cc1 (configuration not stated)	25.1µM*	-4.9%	u	u
O=C(Nc1cc(S(=O)(=O)N2CCOCC2)ccc1N1CCCC1)c1ccc2c(c1)S(=O)(=O)c1ccccc1C2=O	x	1.2%	u	13µM*
CCN(CC)CCC(c1cc(OC)c(OC)c(OC)c1)c1c(OC)cc(OC)c2ccc(=O)oc12 (configuration not stated)	-7.7%	5.0%	u	u
COc1ccc(N[C@@H]2CCN3C(=O)c4ccccc4[C@@H]3C[C@H]2O)cc1	-0.7%	1.0%[56.1 µM]	-14.6%	-1.7%
CN(C)C(=O)CSc1ncnc2scc(-c3ccccc3)c12	x	1.2%	-27.7%	3.5%
Cc1cc(O)c(C2=Nc3ccccc3SC(c3ccc(Cl)cc3)C2)c(=O)o1 (configuration not stated)	0.5%	5.5%	7.31µM*	5.17µM*
CCOc1ccc(NS(=O)(=O)c2c(C)nc3sc(C)c(C)n3c2=O)cc1	-1.6%	5.1%	u	18.4µM*
COc1ccc(NC(=O)Cn2c(=O)n(Cc3ccc4c(c3)OCO4)c(=O)c3ccc(C(=O)NC4CCCCC4)cc32)cc1	-1.9%	0.0%	7.31µM*	8.2µM*
Cc1oc(-c2ccc(C(=O)NCc3ccc(F)cc3)cc2)nc1CS(=O)c1ccccc1 (configuration not stated)	-9.4%	2.8%	20.6µM*	u
O=C(Nc1nc2ccccc2n1Cc1ccc(Cl)cc1)c1ccco1	-2.6%	4.1%	-27.4%	u
COc1ccc(C(=O)/C=C/C(=O)N(Cc2ccc3c(c2)OCO3)C(C(=O)NC2CCCCC2)c2ccncc2)c(O)c1 (configuration not stated)	12.6µM*	2.7%	23.1µM*	u
SMILES	ClpP mod	TDP1 inh	TDP1 cell noCPT	TDP1 cell CPT
O=C(Nn1c(-c2ccc(Br)cc2)nc2ccccc2c1=O)c1ccncc1	x	2.3%	-9.1%	7.7%
Cc1ccc(C)c(C2NC(=O)c3ccccc3N2)c1 (configuration not stated)	4.5%	x	0.581µM*	0.731µM*
Cc1ccc(C(C)C)c(OCc2ccc(C(=O)N/N=C/c3cccc(O)c3O)cc2)c1	1.6%	10.7%	5.17µM*	3.66µM*
NCC/C=C1/c2ccccc2CSc2ccccc21	0.0%	8.8%[56.1 µM]	35.5µM*	25.1µM*
O=C(C[C@@H]1C/C=C\CCCC(=O)OC[C@@H](c2ccccc2)NC1=O)NCCO	-3.8%	2.1%	2.0%	-25.7%
O=C(Nc1cccc(F)c1)N1CCCC2(CCN(C(=O)c3cccc(F)c3)CC2)C1	x	x	-15.3%	-1.8%
COc1ccc(OCC(O)Cn2c(=N)n(Cc3ccccc3)c3ccccc32)cc1 (configuration not stated)	3.9%	5.2%	6.51µM*	u
CCCn1c(N)c(C(=O)CN(C)CC(=O)Nc2c(C)cc(C)cc2C)c(=O)[nH]c1=O	1.0%	9.6%	u	-15.9%
S=C(NCC1(c2ccccc2)CCCC1)Nc1ccccc1	-0.2%	x	11.6µM*	20.6µM*
Cc1cccc(C)c1NC(=O)Cn1c(=O)cc(C)c2c(C)nn(-c3cccc(Cl)c3C)c21	-1.5%	1.9%	-29.1%	-25.6%
CC(c1ccccc1)c1nnc(NC(=O)c2ccc3c(c2)OCO3)s1 (configuration not stated)	u	3.1%	18.4µM*	u
O=c1c2sc3ccccc3c2n(Cc2cccc(C(F)(F)F)c2)c(=O)n1Cc1ccc(F)cc1	u	1.3%	u	u
Cc1cc(CNC(=O)CC2C(=O)NCCN2Cc2ccccc2C(F)(F)F)on1 (configuration not stated)	x	0.0%	-8.4%	-24.0%
CN(CC(=O)Nc1cccc(F)c1)C(=O)C1CCN(C(=O)c2ccc(Cl)cc2)CC1	-0.7%	0.4%	-22.1%	-16.1%
Cc1cccc(-c2noc(CCC(=O)NCc3ccco3)n2)c1	1.4%	3.4%	-16.1%	u
Cc1cc(NC(=O)c2cc(-c3ccccn3)nc3ccccc23)no1	-7.0%	-1.0%	-21.2%	-6.8%
C[C@@H]1CCCCCCCCC(=O)OCCN[C@H](C)CCCCCCCCC(=O)OCCN[C@H](C)CCCCCCCCC(=O)OCCN1	-0.2%	4.1%	20.6µM*	13µM*
COC(=O)[C@H](CC(C)C)N(Cc1ccccc1)S(=O)(=O)N(Cc1ccccc1)[C@@H](CC(C)C)C(=O)OC	-0.5%	0.2%	11.6µM*	20.6µM*
O=C(c1ccc(Cl)c(S(=O)(=O)N2CCCCC2)c1)N1CCCCC1	-0.1%	1.3%[56.1 µM]	-25.7%	u
CN1CCc2cc3c(c4c2[C@H]1[C@H](O)c1ccccc1-4)OCO3	-13.7%	7.9%	u	18.4µM*
CC(NC(=O)c1ccco1)c1nc(-c2ccc(C(C)(C)C)cc2)no1 (configuration not stated)	x	9.2%	20.6µM*	20.6µM*
O=S(=O)(NCC(c1cccnc1)N1CCN(c2ccccc2F)CC1)c1cccs1 (configuration not stated)	1.5%	6.5%	u	14.6µM*
Cc1sc2ccccc2[n+]1CCC(C)S(=O)(=O)[O-] (configuration not stated)	-0.5%	-6.7%	-0.9%	-9.3%
